Screening data as filed in PubChem BioAssay.
Autofluor counter: counter-screen for toxin protease inhibitors: compound fluorescence; fluorescence intensity (concentration not given with the values); compound autofluorescence counterscreen, microsphere flow cytometry; hits give high values; 360,000 compounds, 3.1% hits; in the data active = fluorescence intensity above about 16000; inconclusive = no clear call, values can overlap the other calls
SSB-PriA inh: blocks PriA binding to SSB C-terminal tail. inhibition, % at 33 µM. 430,000 compounds, 0.6% hits. AlphaScreen SSBct-PriA binding, biotinylated peptide; in the data active = inhibition mostly above about 37%, no sharp cut-off; inactive = mostly below about 20%;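 note: plate controls were negative control peptide for no effect and reference peptide for full effect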
BoNT-A LC inh2: inhibitors of Botulinum neurotoxin A light chain protease; inhibition, % at 10 µM; 360,000 compounds, 0.17% hits; multiplex microsphere protease substrate cleavage, flow cytometry; note: plate controls were buffer without enzyme for full effect and enzyme alone for no effect
BoNT-F LC inh: inhibitors of Botulinum neurotoxin F light chain protease | Multiplex microsphere protease cleavage assay, flow cytometry | inhibition, % at 10 µM | 360,000 compounds, 0.22% hits | AID 588497; in the data active = inhibition above about 35%, passing the limit was not always enough; inconclusive = no clear call, values can overlap the other calls; note: plate controls were buffer without enzyme for full effect and enzyme alone for no effect
Anthrax LF prot: anthrax lethal factor protease inhibition. P15917. multiplex microsphere protease cleavage assay, LF. inhibition, % at 10 µM. 360,000 compounds, 0.12% hits; note: plate controls were buffer without enzyme for full effect and enzyme alone for no effect
MazF activator: increases E. coli MazEF RNase cleavage of RNA | FAM/BHQ RNA-DNA oligo cleavage fluorescence, 5 h | P0AE70 | activation, % at 20 µM | AID 504720 | 350,000 compounds, 0.32% hits; in the data active = activation above about 50%
Target sequence (P0AE70 whole entry, looked up): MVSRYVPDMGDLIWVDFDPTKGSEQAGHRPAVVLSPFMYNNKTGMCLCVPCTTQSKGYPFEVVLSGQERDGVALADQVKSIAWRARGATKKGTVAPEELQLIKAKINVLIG
The depositor's hits bear a star. Most compounds without a hit are left out; they make up all but 3.3% or so of the library. Cut-off read from the data, not from the text of the source, unless noted: active = inhibition above about 30%; inconclusive = no clear call, values can overlap the other calls; inactive = below that.

Screening Cc1ccc2nc(N3CCN(C)CC3)c(C#N)cc2c1 returned Autofluor counter 9382, SSB-PriA inh -7, BoNT-A LC inh2 0, BoNT-F LC inh 2, Anthrax LF prot -2 and MazF activator -2.
`O=C(COc1ccccc1F)N1CCN(c2nccn2-c2cccc(Cl)c2)CC1` gave SSB-PriA inh 8.
`CCCCCn1c(NS(=O)(=O)c2ccc(C)cc2)c(S(=O)(=O)c2ccc(C)cc2)c2nc3ccccc3nc21` gave SSB-PriA inh 67*.
`CCc1nnc(C2CCN(C(=O)C3CC3)CC2)s1` gave SSB-PriA inh 7.
For CCCCOC(=O)Nc1ccc(S(=O)(=O)Nn2cnnc2)cc1 the results were Autofluor counter 29599*, SSB-PriA inh -14, BoNT-A LC inh2 inconclusive, BoNT-F LC inh -20, Anthrax LF prot -5 and MazF activator 1.
Cc1nn(Cc2ccccn2)c(=O)c2c1cnn2C(C)(C)C was read as SSB-PriA inh -7.
For CCc1ccc(N2C(=O)c3sc4nnc(C)c(=O)n4c3C2=O)cc1 the results were Autofluor counter 20580*, SSB-PriA inh -11, BoNT-A LC inh2 3, BoNT-F LC inh 7, Anthrax LF prot -1 and MazF activator 3.
`CN1CCN(C(=O)N2CCC[C@H](Oc3cnccn3)C2)CC1` gave SSB-PriA inh -15.
`Cc1ccc(Nc2nc(NCCc3ccccc3)nc3nccnc23)cc1Cl` gave SSB-PriA inh -6.
For Cn1c(=O)n(Cc2ccccc2)c(=O)c2c1nc1n2CCCN1CCc1ccccc1 the results were Autofluor counter 23593*, SSB-PriA inh 4, BoNT-A LC inh2 inconclusive, BoNT-F LC inh -3, Anthrax LF prot -5 and MazF activator 4.
COc1ccc2c(c1)c1ncn(CCN3CCCC3)c(=O)c1n2C was read as Autofluor counter 21856*, SSB-PriA inh -2, BoNT-A LC inh2 -2, BoNT-F LC inh -2, Anthrax LF prot -1 and MazF activator 2.
`CCOC(=O)N1CCN(C(=O)CCCCCn2c(=S)[nH]c3ccsc3c2=O)CC1` gave Autofluor counter 4166, SSB-PriA inh -9, BoNT-A LC inh2 0, BoNT-F LC inh -4, Anthrax LF prot 6 and MazF activator -1.
COc1ccc(-c2cc(-c3nnc(COC(=O)CC4CC5CCC4C5)o3)c3ccccc3n2)cc1OC (configuration not stated) was read as Autofluor counter 2180, SSB-PriA inh -19, BoNT-A LC inh2 52*, BoNT-F LC inh 5, Anthrax LF prot 16 and MazF activator -19.
Screening COc1ccc2nc(-c3cccc(NS(=O)(=O)c4ccc(OC)c(OC)c4)c3)cn2n1 returned SSB-PriA inh 4.
For COc1cccc(NS(=O)(=O)c2ccc(S(=O)(=O)N3CCOCC3)cc2)c1 the results were Autofluor counter 17066*, SSB-PriA inh -9, BoNT-A LC inh2 -3, BoNT-F LC inh -6, Anthrax LF prot -2 and MazF activator 2.
Screening C#CCOc1cc(C2C3=C(COC3=O)Nc3cc4c(cc32)OCO4)ccc1OC (configuration not stated) returned Autofluor counter 2029, SSB-PriA inh 1, BoNT-A LC inh2 0, BoNT-F LC inh -2, Anthrax LF prot 1 and MazF activator -22.
Screening CON(C)C(=O)Nc1ccc(Cl)cc1 returned Autofluor counter 16992*, SSB-PriA inh -3, BoNT-A LC inh2 -2, BoNT-F LC inh -4, Anthrax LF prot -5 and MazF activator 8.
Screening O=C(CSc1nccn2nc(-c3cccc4ccccc34)cc12)Nc1ccccc1C(F)(F)F returned SSB-PriA inh -2.
`COc1ccc(N(CC(=O)NCCSC2CCCCC2)S(C)(=O)=O)c(OC)c1` gave Autofluor counter 18476*, SSB-PriA inh -6, BoNT-A LC inh2 inconclusive, BoNT-F LC inh -10, Anthrax LF prot -1 and MazF activator 2.
Screening CCC(=O)Nc1nnc(S(=O)(=O)N2CCCCCC2)s1 returned Autofluor counter 4679, SSB-PriA inh 100*, BoNT-A LC inh2 -1, BoNT-F LC inh -8, Anthrax LF prot -11 and MazF activator 0.
For COc1ccc(C(=O)N(CN2CCCC2=O)c2cc(C)on2)cc1OC the results were Autofluor counter 21141*, SSB-PriA inh 1, BoNT-A LC inh2 4, BoNT-F LC inh 6, Anthrax LF prot 2 and MazF activator 2.
Screening Cc1cc(-c2ccccc2)nc(N2CCC(C(=O)NC(C)C)CC2)n1 returned Autofluor counter 16521*, SSB-PriA inh -14, BoNT-A LC inh2 -2, BoNT-F LC inh -5, Anthrax LF prot -4 and MazF activator -1.
Screening O=C(OCc1nc2ccccc2s1)c1ccc(Br)s1 returned Autofluor counter 23134*, SSB-PriA inh -12, BoNT-A LC inh2 -1, BoNT-F LC inh -3, Anthrax LF prot 2 and MazF activator -14.
`CC1CCCCC1N1CN=C(Nc2nc3ccccc3s2)NC1` (configuration not stated) gave Autofluor counter 23381*, SSB-PriA inh -8, BoNT-A LC inh2 -2, BoNT-F LC inh -3, Anthrax LF prot -1 and MazF activator -7.
For Cc1cc(N=Nc2ccccc2)c(NCC(O)C(O)C(O)CO)cc1C (configuration not stated) the results were Autofluor counter 4270, SSB-PriA inh 67, BoNT-A LC inh2 0, BoNT-F LC inh -2, Anthrax LF prot -2 and MazF activator 2.
`Cc1cccc(Cn2nnc3c2C(=O)c2ccccc2C3=O)c1` gave Autofluor counter 16137*, SSB-PriA inh 40, BoNT-A LC inh2 0, BoNT-F LC inh -3, Anthrax LF prot -2 and MazF activator -1.
`O=C(C1CC=CCC1)N1CC(Oc2nccs2)C1` (configuration not stated) gave SSB-PriA inh -23.
For COc1ccc(S(=O)(=O)N2Cc3ccccc3CC2C(=O)Nc2nccs2)cc1 (configuration not stated) the results were Autofluor counter 23488*, SSB-PriA inh 0, BoNT-A LC inh2 -1, BoNT-F LC inh -5, Anthrax LF prot -3 and MazF activator -6.
Screening COc1ccc2c(C)cc(SCC(N)=O)nc2c1 returned SSB-PriA inh -11.
For CC(C)CCN(C(=O)Nc1ccccc1)C(C)c1cccs1 (configuration not stated) the results were Autofluor counter 20892*, SSB-PriA inh -36, BoNT-A LC inh2 -1, BoNT-F LC inh -5, Anthrax LF prot -3 and MazF activator -6.
NC(=O)c1cc(S(=O)(=O)NC2CCCCC2)co1 was read as Autofluor counter 22647*, SSB-PriA inh -13, BoNT-A LC inh2 inconclusive, BoNT-F LC inh -3, Anthrax LF prot -2 and MazF activator -10.
